Consider 26 molecules from PubChem BioAssay AID1851 (National Center for Advancing Translational Sciences (NCATS), 2009).

Out of some 16,000 compounds screened, about 4,000 (25%) were called active. Another 26% or so got no clear call; they are omitted. Only a sample is shown. Values without a mark were called inactive. The call rests on the fitted dose curve; in most records, active means well fitted curve in the direction sought with a large enough effect; inconclusive means small, poorly fitted or top-dose-only effect, or effect the other way; inactive means no such curve, though single readings can be large or run the other way.
On the % scale 0 is the no-effect control and ±100 the full control effect.

In this assay the target is Cytochrome P450 2C9 (Homo sapiens) (UniProt P11712). The assay can be described thus: Cytochrome panel assay with activity outcomes. The conditions noted are these: recombinant CYP, pro-luciferin dealkylation, luminescence, p450-cyp2c9; series mostly up to 57.1 µM; activity, negative = inhibition: at the top concentration.
Sequence of Cytochrome P450 2C9 (Homo sapiens) (P11712 whole entry, looked up): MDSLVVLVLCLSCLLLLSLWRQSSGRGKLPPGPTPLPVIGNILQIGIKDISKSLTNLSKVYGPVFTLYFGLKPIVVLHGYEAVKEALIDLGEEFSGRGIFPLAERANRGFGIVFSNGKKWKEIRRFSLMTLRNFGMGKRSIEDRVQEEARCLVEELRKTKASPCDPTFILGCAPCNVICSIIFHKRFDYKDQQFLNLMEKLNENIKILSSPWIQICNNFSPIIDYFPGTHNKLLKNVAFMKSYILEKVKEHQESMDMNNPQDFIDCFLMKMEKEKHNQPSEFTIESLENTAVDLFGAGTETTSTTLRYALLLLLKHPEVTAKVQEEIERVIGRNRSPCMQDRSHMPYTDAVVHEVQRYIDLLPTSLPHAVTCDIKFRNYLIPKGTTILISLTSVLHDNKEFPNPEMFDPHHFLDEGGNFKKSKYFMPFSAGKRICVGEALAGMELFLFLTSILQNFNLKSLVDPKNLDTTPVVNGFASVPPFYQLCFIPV
Turning to `NS(=O)(=O)c1ccc(N=Nc2c(O)c(C(=O)O)cc3ccccc23)cc1`, the activity, negative = inhibition is -28.9% [at 11.4 µM].
As to `CCC(C)Nc1nc(OCC(F)(F)F)nc(OCC(F)(F)F)n1` (stereo unspecified), the “activity, negative = inhibition” value was -21.4%.
As for `COc1ccc(N2CCN(CCNC(=O)c3c(C)cc(=O)oc3C)CC2)cc1`, the “activity, negative = inhibition” value is -17.3%.
On the same count and under the same terms, as for `Cc1ccccc1OCC(=O)Nc1sc(C(=O)Nc2cccc(C)c2C)c(C)c1C#N`, the figure is -1.71%.
Consider `COC(=O)c1ccc(Oc2coc3cc(OCc4cnn(-c5ccccc5)c4)ccc3c2=O)cc1`, for which the “activity, negative = inhibition” value is 28.5%.
For the molecule `CC(=O)NCCNc1ncnc2ccc(-c3c(C)noc3C)cc12`, the activity, negative = inhibition is 27.1% [at 2.29 µM].
Same read-out and setting: the figure for `CC(=O)OC[C@@H]1O[C@H](CCO/N=C\[C@@H](C)[C@H](OCc2ccccc2)C(C)C)C=C[C@@H]1OC(C)=O` is -15.4% [at 11.4 µM].
As for `O=C(NCCCn1ccnc1)Nc1ccc(Cl)cc1`, the AC50 is 0.316 µM (active).
On the same count and under the same terms, as for `Cc1ccc(C)c(NC(=O)C2CC3c4ccccc4C2c2ccccc23)c1` (stereo unspecified), the figure is 5.01 µM (active).
With `CN1CCN(C(=O)c2ccc3c(=O)n4c(nc3c2)CCCCC4)CC1`, the AC50 (in general, the concentration at which the activity in the assay is half-maximal) was “inactive”.
`CC(=O)NC1(c2cccc(F)c2)CCN(CC(=O)NC2CCCCC2)CC1`: the “activity, negative = inhibition” value was -16.3%.
As to `C=CCCCCCCCCC(=O)Nc1c[nH]c(=O)[nH]c1=O`, the “activity, negative = inhibition” value was -17.1%.
Same read-out and setting: the figure for `O=c1[nH]c(SCc2ccccc2[N+](=O)[O-])nc2nc[nH]c12` is 11.4% [at 11.4 µM].
In the case of `COc1ccc2c3c(ccc2c1)N[C@H](C(=O)O)CC3`, the activity, negative = inhibition was -0.255% [at 11.4 µM].
The same measure, in the same setting: the figure for `O=C1CC2(CCCC2)CC(=O)N1CCCCNC[C@H]1COc2ccccc2O1` is -16.7%.
Take `Cc1nc2cnc(N3CCNCC3)nc2n(-c2ccccc2)c1=O`: the “activity, negative = inhibition” value is 11.8%.
With `COC(=O)c1c(-c2ccccc2)csc1NC(=O)CSc1ncnc2sc(C)c(C)c12`, the AC50 is 1.26 µM (active).
The same measure, in the same setting: the figure for `CCCCCC/C(C)=C1/SC(=S)NC1=O` is 5.01 µM (active).
`O=C(O)CN(CCOCCOCCN(CC(=O)O)CC(=O)O)CC(=O)O`: the “activity, negative = inhibition” value was 6.97%.
`CCOC(=O)CSC1=NC(=O)/C(=C\c2ccc(Cl)cc2)S1`: the AC50 is 1.26 µM (active).
Take `CN(C)CCSCCO`: the activity, negative = inhibition was 13.5% [at 11.4 µM].
Turning to `CC(C)CN1CCCC2(CCN(C(=O)c3csnn3)CC2)C1`, the “activity, negative = inhibition” value was -12.6%.
Regarding `CCCn1nnnc1NC(=O)COc1ccc(Cl)cc1C`, the AC50 was 10 µM (active).
As to `COc1ccc2[nH]cc(CCNc3ccnc(-c4ccc(N(C)C)cc4)n3)c2c1`, the activity, negative = inhibition was -7.16% [at 2.29 µM].
Turning to `O=C(c1cc(C(F)(F)F)cc(C(F)(F)F)c1)N1CCC2(CC1)CCN(c1ccccn1)CC2`, the “activity, negative = inhibition” value is 9.59%.
Consider `Cc1ccc(Cc2c(C)nc3nc(SCC(=O)NCc4ccco4)nn3c2C)cc1`, for which the AC50 is 10 µM (active).
